Many of the other results were omitted from the sample, so hits are more common in it than they were.
Pf Dd2 inh = inhibitors of Plasmodium falciparum Dd2 growth. P. falciparum Dd2 growth, SYBR Green, 72 h. Potency, µM (highest dose often 28.9 µM), without a hit: at the highest dose activity, negative = inhibition, usual class: inhibitors. 120,000 tested, 4.3% active. AID 1347417; active = well fitted inhibition curve with a large enough effect;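 note: plate controls were DMSO vehicle for no effect and reference drug for full effect; nearly all actives have a fitted effect of over 65% in size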
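Readout: SYBR Green fluorescence, 485 nm excitation, 535 nm emission, after ~16 h lysis at 37C. Before that, Dd2-infected red cells (2.5% hematocrit) grew 72 h with compound, 29 uM top final concentration.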
* hit, by the source's call; i = inactive; [ ] = remark or other dose. Potency is the fitted concentration of half-maximal effect.

SMILES	Pf Dd2 inh
Cc1ccccc1NC(=O)CSc1nc2ccc(NC(=O)c3ccccc3)cc2s1	14.1%
Cc1noc(C)c1-c1cc(-c2cccc(O)c2)cn2cncc12	11.2µM*
O=C(c1ccc2c(c1)OCO2)N1CC(c2noc(C3CCCN3CC3CC3)n2)C1 (stereo not given)	5.01µM*
c1cncc(COc2cc3c(cn2)NCCN(CC2CCCCC2)C3)c1	-14.9%[44.1 µM]
COc1ccc(-c2[nH]c3ccccc3c2SCCNC(=O)c2ccc(S(=O)(=O)N(C)C)cc2)cc1	7.94µM*
Cc1ccc2c(CNC3CCCC3)c(C(=O)O)n(Cc3ccc(F)cc3)c2c1	-3.5%
CC(=O)N1CCc2c(sc3c2c(=O)n(-c2ccc(F)cc2)c(=O)n3Cc2cc(C)ccc2C)C1	-0.8%
Cc1cccc(OCC(=O)N2CC3CC(C2)[C@H]2CCCC(=O)N2C3)c1 (stereo not given in full)	1.9%
COc1ccc(C[C@H](NC(=O)C2=C[C@@H](NC(=O)Nc3ccc(OC(F)(F)F)cc3)[C@@H](O)[C@H](O)C2)C(N)=O)cc1	13.7%
COC(=O)c1ccccc1NC(=O)CSc1nc(=O)cc(N)n1-c1ccccc1	55.2%
Cc1ccc(N2CC(C(=O)Nc3ccc(Cl)cc3Cl)CC2=O)cc1 (stereo not given)	36.7%
Cc1ccc(-c2nnc([C@H]3CCN(C(=O)NC4CCCCC4)C3)o2)cc1	i
Cc1nc(C2(C)CCN(C(=O)Cc3c(C)noc3C)CC2)no1	35.3%
CC(C)(Oc1ccccc1)C(=O)N1CCCn2nc(C(=O)N3CCOCC3)cc2C1	4.1%
O=C(Nc1ccc([C@@H](O)[C@H]2COCC(=O)N2Cc2ccccc2F)cc1)c1ccc(F)cc1	i
Cc1ccccc1NC(=O)CSc1nc2ccc(NC(=O)c3ccco3)cc2s1	11.2µM*
O=C(c1ccncc1)N1CCCN(Cc2cccnc2)c2ccccc21	i
O=C(c1ccccc1Cl)N1C[C@@H](CO)[C@H](c2nc(C3CC3)no2)C1	-23.4%
O=c1cc(-c2ccncc2)oc2c(-c3cccc4[nH]ccc34)nccc12	10µM*
CCCCNc1ccc(-c2nc(-c3ccco3)no2)cc1[N+](=O)[O-]	13.5%
O=C([C@H]1C[C@@H](F)CN1S(=O)(=O)c1ccc(C(F)(F)F)cc1)N1CCOCC1	i
COc1ccc(Nc2cnc3ccc(-c4ccccc4OC)nn23)cc1OC	-3.7%[44.1 µM]
Cc1cc(C)c(NC(=O)Cn2c(=O)n(CC(=O)NCCc3ccccc3)c(=O)c3ccccc32)c(C)c1	15.3%
CCOc1cc(=O)n2c(c1C(=O)Nc1cc(F)ccc1C)CCCC2	19.9%
CC(=O)NC1(C)CCN(Cc2cccc(-c3cccc4ncccc34)c2)C1 (stereo not given)	i
SMILES	Pf Dd2 inh
COCC1CN(C2CCC2)CC12CCN(C(=O)C(C)C)CC2 (stereo not given)	-11.0%
CCCN(CC1CC1)C(=O)C1CCC(=O)N(CCc2ccc(Cl)cc2)C1 (stereo not given)	-22.6%
COc1ccc(CN2Cc3[nH]cnc3C[C@H]2c2nc(Cc3ccccc3)no2)cc1	-23.9%[44.1 µM]
COc1ccc(-c2ccc3ncc(Nc4ccccc4C)n3n2)cn1	5.62µM*
CN(C)C(=O)N1CCc2nc(C3CC3)nc(-c3ccc(Cl)cc3)c2C1	i
CCCN1CCC2(Cc3ccccc3CN(C(C)=O)C2)C1 (stereo not given)	-3.2%
COC(=O)c1ccc2nc(CO[C@H]3CN(Cc4ccc(OC)nc4)C[C@H]3F)[nH]c2c1	-2.1%[44.1 µM]
COc1cccc(NC(=O)Cn2c(=O)n(-c3ccccc3)c(=O)c3c2cc(C)n3C)c1	27.4%
CCOC(=O)c1ccc(N2C(=O)c3n[nH]c(C)c3C2c2cccc(Br)c2)cc1 (stereo not given)	12.6µM*
Cc1cccc(C)c1NC(=O)Cn1c(=O)n(CC2CCC(C(=O)NCCc3ccccc3)CC2)c(=O)c2ccccc21 (stereo not given)	i
CNC(=O)[C@H]1C[C@H](Oc2ccccc2)CN1C(=O)NCCc1ccccc1	-6.7%
COCC(=O)N1CCN(C(=O)c2cccc(F)c2)C[C@H]1C(=O)OC	-20.3%[44.1 µM]
CCCCNC(=O)CC1N=C2c3ccccc3N=C(SCC(=O)NCc3ccccc3Cl)N2C1=O (stereo not given)	10µM*
Cc1ccc(Cl)cc1NC(=O)N(C)CC1CCOCC1	-3.2%
COc1ccc(NC(=O)CCC2CCCN(C(=O)c3csc(C(C)=O)c3)C2)cc1Cl (stereo not given)	i
Cc1ccc(NC(=O)CSc2nc(-c3ccc(F)cc3)nc3c2Cc2c(CO)cnc(C)c2O3)cc1C	9.4%
CCOc1cccc(CC(=O)NCc2ccc3c(c2)CCN3C(C)=O)c1OCC	66.5%
Cc1noc(C)c1CC(=O)N1CCC2(CC1)N(CC1CC1)C(=O)CS2=O (stereo not given)	1.2%
COc1ccccc1CC(=O)N1CCCc2ncc(C(=O)Nc3cccc(C(F)(F)F)c3)cc21	4.47µM*
Cc1ccc(C)c(NS(=O)(=O)c2ccc3c4c(cccc24)C(=O)N3)c1	-17.8%
CC(C)CN1C(=O)COC[C@@H]1[C@H](O)c1ccc(NC(=O)c2ccco2)cc1	i
COc1ccc(C(=O)Nc2ccc3nc(N4CCCCC4)cc(C)c3c2)c(OC)c1	4.4%
